Shown are actives, neighbours in structure and some others; about 7.7% of the full set was active somewhere.
PD-1 reversal – reversal of PD-1 mediated T-cell inhibition | primary human CD4 T cells, PD-L1 beads, CellTiter-Glo 96 h | activation, % (no concentration beside the values) | 29,000 tested, under 10 active; call rule not given here;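 also: 0% = median vehicle wells and 100% = positive control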
Hedgehog inh – blocks Sonic Hedgehog signaling; Shh-LIGHT2 Gli-luciferase reporter, 30 h; inhibition, % (test concentration not listed); 2.1% of 22,000 active; AID 2313;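 active = mean inhibition across valid replicates above about 65%, limit read from the data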;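 also: pathway switched on by Shh-conditioned medium diluted 1 in 25 in low serum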
NOMO-1 viab – STK33 inhibitor candidate reducing NOMO-1 cell viability; AID 2330; 7.5% of 37,000 active; NOMO-1 AML viability, CellTiter-Glo luminescence, 72 h; inhibition, % (no concentration beside the values); in the data active = inhibition above about 80%
An asterisk follows results filed as active; ? = inconclusive; · = no result given.

SMILES	PD-1 reversal	Hedgehog inh	NOMO-1 viab
C[C@@H]1CN([C@H](C)CO)C(=O)c2cccc(NC(=O)C3CCOCC3)c2O[C@H]1CN(C)Cc1ccc(C(=O)Nc2ccccc2N)cc1	1	·	19
C[C@@H]1CN([C@@H](C)CO)C(=O)c2cc(NC(=O)Nc3ccc(F)cc3)ccc2O[C@H]1CN(C)C(=O)Nc1ccc(C(F)(F)F)cc1	-1	-38	61
COc1ccc(NC(=O)Nc2cccc3c2O[C@@H](CN(C)Cc2ccc(Cl)c(Cl)c2)[C@@H](C)CN([C@@H](C)CO)C3=O)cc1	-2	·	121*
CCn1c(SCC(=O)Nc2cccc(Br)c2)nnc1-c1ccco1	·	·	15
N#Cc1c(C(F)(F)F)cc(-c2cccs2)nc1SCC(O)COc1ccc(Cl)cc1 (configuration not stated)	-6	·	58
C[C@@H]1CN([C@H](C)CO)C(=O)Cc2cc(NC(=O)Nc3ccccc3)ccc2O[C@@H]1CN(C)Cc1ccc(-c2ccccc2)cc1	-6	4	107*
Cc1ccc(S(=O)(=O)c2ccc(-c3ccccc3)cc2)cc1	3	·	12
C[C@@H]1CN([C@@H](C)CO)C(=O)c2cccc(NC(=O)Nc3ccccc3)c2O[C@@H]1CN(C)S(=O)(=O)c1ccc(F)cc1	-1	-36	61
COc1ccc(NC(=O)Nc2ccc3c(c2)CC(=O)N([C@@H](C)CO)C[C@H](C)[C@H](CN(C)S(=O)(=O)c2ccc(Cl)cc2)O3)cc1	0	15	112*
COc1ccc(N2C(=O)CC(SCC(=O)Nc3ccc(Cl)c(Cl)c3)C2=O)cc1 (configuration not stated)	·	·	8
O=C(CCCN1C(=O)c2ccccc2C1=O)Nc1cccc(Cl)c1Cl	-1	·	-15
COc1ccc(OCc2ncc(-c3ccc4c(c3)OCCCO4)s2)cc1	0	3	6
O=C(CSc1ncnc2sc(-c3ccccc3)cc12)c1ccc2c(c1)OCCO2	0	-25	20
C[C@@H]1CN([C@H](C)CO)C(=O)Cc2cc(NS(=O)(=O)c3ccccc3)ccc2O[C@H]1CN(C)Cc1ccc(Oc2ccccc2)cc1	-2	29	72
C[C@H](CO)N1C[C@H](C)[C@H](CN(C)Cc2ccncc2)Oc2c(NC(=O)c3nc4ccccc4s3)cccc2C1=O	-7	24	88*
C/C=C(\C)C(=O)OC1C(OC(=O)/C=C(/C)CC(=O)O)C2(CO)C(O)CC3(C)C(=CCC4C5(C)CCC(OC6OC(C(=O)O)C(O)C(OC7OC(C)C(O)C(OC8OC(CO)C(O)C(O)C8O)C7O)C6O)C(C)(C)C5CCC43C)C2CC1(C)C (configuration not stated)	-39	97*	122*
C[C@@H]1CN([C@H](C)CO)C(=O)c2cc(NC(=O)Nc3ccc(C(F)(F)F)cc3)ccc2O[C@H]1CN(C)Cc1ccc(Oc2ccccc2)cc1	·	-31	58
Cc1cc(I)ccc1NC(=O)CN(c1cc(Cl)ccc1C)S(C)(=O)=O	0	·	32
Cc1nccn1CC(O)COc1ccccc1Br (configuration not stated)	2	·	-2
Oc1c(C(Nc2cccc(Cl)c2)c2cccnc2)ccc2cccnc12 (configuration not stated)	-4	75*	115*
O=C(C/C(=C1/CCc2ccccc2C1=O)c1ccccc1)c1ccccc1	-1	103*	115*
Nc1cccc(-c2cc3c(Oc4cccc(O)c4)ncnc3[nH]2)c1	-2	-8	91*
C[C@H]1CN([C@@H](C)CO)C(=O)c2cccc(NC(=O)c3ccc(-c4nccs4)cc3)c2O[C@@H]1CN(C)Cc1ccc(C(F)(F)F)cc1	·	48	?
COc1cccc(-c2cc(=O)c3ccccc3o2)c1N	0	-122	64
Cc1nc(C(N)=NC(=O)c2ccc(OC(F)(F)F)cc2)cs1	0	-106	12
SMILES	PD-1 reversal	Hedgehog inh	NOMO-1 viab
C[C@H]1CN([C@@H](C)CO)C(=O)Cc2cc(NC(=O)Nc3ccc4c(c3)OCO4)ccc2O[C@H]1CN(C)S(=O)(=O)c1ccccc1	·	-28	128*
CCc1nc(SCC(=O)Nc2ccc(OC)cc2)c2c3c(sc2n1)COC(C)(C)C3	-6	·	36
Cc1cccc(N2C(=O)c3ccc(C(=O)Nc4c[nH]c(=O)[nH]c4=O)cc3C2=O)c1C	0	-15	-13
COc1ccc(NC(=O)Nc2cccc3c2O[C@H](CN(C)Cc2ccc(Cl)c(Cl)c2)[C@H](C)CN([C@H](C)CO)C3=O)cc1	-2	13	59
C[C@@H]1CN([C@H](C)CO)C(=O)c2cccc(NC(=O)c3ccc(-c4nccs4)cc3)c2O[C@@H]1CN(C)Cc1ccccc1	-1	-54	28
On1onc2c3cc(-c4ccccc4)nc3ccc21	-3	99*	115*
COc1ccc(S(=O)(=O)Nc2ccc3c(c2)CC(=O)N([C@H](C)CO)C[C@@H](C)[C@@H](CN(C)Cc2ccc(Cl)c(Cl)c2)O3)cc1	-1	31	114*
C[C@H]1CN([C@@H](C)CO)C(=O)Cc2cc(NC(=O)CCCCCC(=O)Nc3ccccc3N)ccc2O[C@@H]1CN(C)C(=O)Nc1ccccc1	1	·	-1

Screening data: PubChem BioAssay, Broad Institute
